Records with an inconclusive call do not appear. Values without a mark were called inactive. Active and inactive are the calls of the source. The call rests on the fitted dose curve; in most records, active means well fitted curve in the direction sought with a large enough effect; inconclusive means small, poorly fitted or top-dose-only effect, or another doubt; inactive means no such curve, though single readings can be large; an effect the other way counts as inactive or inconclusive.

A short description of experiment [1]: Quantitative High-Throughput drug screen in 47 multiple myeloma cell lines against the NCATS MIPE library collection: KMS27_JCRB cell viability assay (AID 1918970). Further: nearly all actives have a fitted effect of over 30% in size. Put shortly:
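Luminescent ATP read-out (CellTiter-Glo, 5 min at room temperature) after 48 h compound exposure of 500 KMS27_JCRB cells per well; DMSO wells define full viability and media-only wells zero.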

The nature of experiment [2]: Quantitative High-Throughput drug screen in 47 multiple myeloma cell lines against the NCATS MIPE library collection: KMS12BM_JCRB cell viability assay (AID 1918971). Further: nearly all actives have a fitted effect of over 35% in size. An outline of the steps:
(§1)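 qHTS of the MIPE 4.0 collection: 500 myeloma cells/well, 48 h drug exposure at 37C in 5% CO2, then CellTiter-Glo for 5 min at room temperature before luminescence reading.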

Experiment [3] in a line: Quantitative High-Throughput drug screen in 47 multiple myeloma cell lines against the NCATS MIPE library collection: KMS12PE_JCRB cell viability assay (AID 1918972). Further: nearly all actives have a fitted effect of over 30% in size.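 On viability: 100% = DMSO only wells and 0% = wells with media alone.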 An outline of the steps: (§2)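 Approved and investigational drugs from MIPE 4.0 were added by pin tool to 500 cells per well. After 48 hours at 37C, ATP-based CellTiter-Glo luminescence indicated remaining viability.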

A short description of experiment [4]: Quantitative High-Throughput drug screen in 47 multiple myeloma cell lines against the NCATS MIPE library collection: KMS26_JCRB cell viability assay (AID 1918975). Further: nearly all actives have a fitted effect of over 45% in size. An outline of the steps: as §1
The nature of experiment [5]: Quantitative High-Throughput drug screen in 47 multiple myeloma cell lines against the NCATS MIPE library collection: NCIH929_DSMZ cell viability assay (AID 1918978). Further: nearly all actives have a fitted effect of over 35% in size. Put shortly: (§3)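 MIPE 4.0 approved/investigational drugs; 500 cells/well; 48 h 37 °C humidified 5% CO2; CTG luminescence readout; DMSO = 100%, media = 0% viability.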
The nature of experiment [6]: Quantitative High-Throughput drug screen in 47 multiple myeloma cell lines against the NCATS MIPE library collection: OCIMY1_PLB cell viability assay (AID 1918979). Further: nearly all actives have a fitted effect of over 35% in size.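 On viability: 100% = DMSO-only wells and 0% = cell-free media-only wells.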 An outline of the steps:
as §3

Experiment [7] in a line: Quantitative High-Throughput drug screen in 47 multiple myeloma cell lines against the NCATS MIPE library collection: MM1R_ATCC cell viability assay (AID 1918981). Further: nearly all actives have a fitted effect of over 35% in size. Put shortly: as §3
The nature of experiment [8]: Quantitative High-Throughput drug screen in 47 multiple myeloma cell lines against the NCATS MIPE library collection: LP1_DSMZ cell viability assay (AID 1918982). Further: nearly all actives have a fitted effect of over 35% in size. An outline of the steps: as §3
Experiment [9] can be described thus: Quantitative High-Throughput drug screen in 47 multiple myeloma cell lines against the NCATS MIPE library collection: KMS28PE_JCRB cell viability assay (AID 1918983). Further: nearly all actives have a fitted effect of over 35% in size. An outline of the steps: as §3
A short description of experiment [10]: Quantitative High-Throughput drug screen in 47 multiple myeloma cell lines against the NCATS MIPE library collection: L363_DSMZ cell viability assay (AID 1918984). Further: nearly all actives have a fitted effect of over 40% in size. Put shortly:
as §3

The nature of experiment [11]: Quantitative High-Throughput drug screen in 47 multiple myeloma cell lines against the NCATS MIPE library collection: KMS34_JCRB cell viability assay (AID 1918985). Further: nearly all actives have a fitted effect of over 40% in size. An outline of the steps: as §3
Experiment [12] can be described thus: Quantitative High-Throughput drug screen in 47 multiple myeloma cell lines against the NCATS MIPE library collection: OPM1_PLB cell viability assay (AID 1918989). Further: nearly all actives have a fitted effect of over 40% in size. An outline of the steps: as §3
Experiment [13] in a line: Quantitative High-Throughput drug screen in 47 multiple myeloma cell lines against the NCATS MIPE library collection: KMS20_JCRB cell viability assay (AID 1918973). Further: nearly all actives have a fitted effect of over 45% in size. Put shortly:
as §2

The nature of experiment [14]: Quantitative High-Throughput drug screen in 47 multiple myeloma cell lines against the NCATS MIPE library collection: MOLP8_DSMZ cell viability assay (AID 1918977). Further: nearly all actives have a fitted effect of over 45% in size. An outline of the steps:
as §3

The nature of experiment [15]: Quantitative High-Throughput drug screen in 47 multiple myeloma cell lines against the NCATS MIPE library collection: MM1S_ATCC cell viability assay (AID 1918980). Further: nearly all actives have a fitted effect of over 45% in size. An outline of the steps: as §3
Experiment [16] is described as follows: Quantitative High-Throughput drug screen in 47 multiple myeloma cell lines against the NCATS MIPE library collection: SKMM1_PLB cell viability assay (AID 1919863). Further: nearly all actives have a fitted effect of over 35% in size. To be noted: SKMM1 myeloma viability, CellTiter-Glo ATP, 48 h; viability: stronger effect = lower value. Put shortly: as §3
A short description of experiment [17]: Quantitative High-Throughput drug screen in 47 multiple myeloma cell lines against the NCATS MIPE library collection: OCIMY7_PLB cell viability assay (AID 1918987). Further: nearly all actives have a fitted effect of over 65% in size. An outline of the steps: as §3
A short description of experiment [18]: Quantitative High-Throughput drug screen in 47 multiple myeloma cell lines against the NCATS MIPE library collection: MMM1_PLB cell viability assay (AID 1918976). Further: nearly all actives have a fitted effect of over 35% in size. Put shortly:
as §3

Experiment [19] can be described thus: Quantitative High-Throughput drug screen in 47 multiple myeloma cell lines against the NCATS MIPE library collection: OCIMY5_PLB cell viability assay (AID 1918988). Further: nearly all actives have a fitted effect of over 65% in size. Put shortly: as §3
Experiment [20] can be described thus: Quantitative High-Throughput drug screen in 47 multiple myeloma cell lines against the NCATS MIPE library collection: KMS21BM_JCRB cell viability assay (AID 1918974). The note with it: ATP luminescence, 48 h; viability: at 45.8 µM (top of the series) unless noted. Put shortly: as §2
Potency means the concentration at half of the fitted maximal effect.

For the compound `NS(=O)(=O)c1cc(C(=O)O)c(NCc2ccco2)cc1Cl`, the Potency entry in experiment [1], in experiment [2], in [3], in experiment [5], in experiment [6] and in experiment [7] was “inactive” in each case. Besides, the Potency result in [8], in experiment [9], in experiment [10], in experiment [11] and in experiment [12] was “inactive” each time. Further, the Potency in experiment [4] was 0.209 µM (active).

Turning to `Cc1nc2n(c(=O)c1CCN1CCC(c3noc4cc(F)ccc34)CC1)CCCC2`, the Potency entry in experiment [1], in experiment [2], in experiment [3], in [13], in experiment [14] and in experiment [6] was “inactive” in each case. Also, the Potency result in [15], in experiment [7], in experiment [8], in [9] and in experiment [11] was “inactive” throughout.

Take `O=C(NOCC1CC1)c1ccc(F)c(F)c1Nc1ccc(I)cc1Cl`: the Potency is 4.18 µM (active) in experiment [1]; 20.9 µM (active) in experiment [2]; 14.8 µM (active) in [3]; 0.59 µM (active) in experiment [13]; 14.8 µM (active) in experiment [14]; 20.9 µM (active) in experiment [5]. The Potency in experiment [15] was 23.5 µM (active); in experiment [10], 18.7 µM (active); in experiment [11] it was 23.5 µM (active); in experiment [12] it was 18.7 µM (active); in experiment [16], 20.9 µM (active).

`COc1ccccc1N1CCN(CCN(C(=O)C2CCCCC2)c2ccccn2)CC1`: the Potency in [1] was 9.35 µM (active); in [3], 18.7 µM (active); in experiment [13], 5.26 µM (active); in [5], 8.33 µM (active); in experiment [17], 7.43 µM (active). Besides, the Potency entry in [2], in experiment [4], in [14], in experiment [8], in experiment [11] and in experiment [12] was “inactive” throughout. Further, the viability in experiment [16] is 126%.

As for `CNC[C@H](O)c1ccc(O)c(O)c1`, the Potency result in experiment [1], in [3] and in experiment [10] was “inactive” throughout. The Potency in [2] was 19.1 µM (active); in experiment [13], 10.8 µM (active); in experiment [4], 10.8 µM (active); in [18], 6.79 µM (active); in experiment [14], 8.55 µM (active); in [6], 38.2 µM (active). Besides, the Potency is 17.1 µM (active) in experiment [15], 6.05 µM (active) in experiment [7], 13.6 µM (active) in experiment [9] and 30.3 µM (active) in [11].

For `S=c1nc[nH]c2nc[nH]c12`, the Potency in experiment [1] was 7.43 µM (active); in experiment [2], 13.2 µM (active); in experiment [3], 2.35 µM (active); in experiment [4] it was 5.9 µM (active); in [5] it was 2.96 µM (active); in [7], 7.43 µM (active). Further, in experiment [12], the Potency is 1.66 µM (active). In addition, the Potency entry in [14] was “inactive”.

Consider `CCN(CC)CCOc1ccc(Nc2ncc3cc(-c4c(Cl)cccc4Cl)c(=O)n(C)c3n2)cc1`, for which the Potency in experiment [1] was 0.132 µM (active); in experiment [2] it was 2.35 µM (active); in [3], 0.0105 µM (active); in experiment [13] it was 0.001 µM (active); in [4], 5.26 µM (active); in experiment [14], 0.059 µM (active). Besides, the Potency in experiment [5] is 1.87 µM (active); in experiment [6], 2.96 µM (active); in experiment [15], 2.35 µM (active); in experiment [7], 1.32 µM (active); in experiment [8] it was 1.87 µM (active); in experiment [9], 1.18 µM (active). Also, the Potency is 0.166 µM (active) in experiment [11]; 1.48 µM (active) in experiment [17]; 0.105 µM (active) in experiment [19]; 0.0187 µM (active) in experiment [12]; 5.26 µM (active) in experiment [16].

`O=C(OC1C[C@H]2CC[C@@H](C1)[N+]21CCCC1)C(O)(c1ccccc1)c1ccccc1` (some centres not stated): the Potency entry in [1], in experiment [2], in [3], in experiment [20], in [4] and in experiment [14] was “inactive” in each case. Moreover, the Potency result in experiment [15], in [7], in experiment [9], in experiment [10], in [17] and in [19] was “inactive” each time. Also, in experiment [12], the Potency result was “inactive”. The viability in experiment [16] was 138%.

For the compound `NNc1nncc2ccccc12`, the Potency entry in experiment [1], in experiment [2], in experiment [3], in experiment [13], in experiment [4] and in experiment [5] was “inactive” each time. Further, the Potency result in experiment [15], in [7], in experiment [9], in experiment [10], in experiment [11] and in experiment [17] was “inactive” in each case. Besides, the Potency entry in experiment [12] is “inactive”. Besides, the Potency in experiment [18] is 20.9 µM (active). Besides, the viability in [16] was 116%.

On to `COc1c2occc2cc2ccc(=O)oc12`, for which the Potency entry in [1], in [3], in experiment [4], in experiment [7], in [8] and in experiment [9] was “inactive” in each case. In addition, the Potency result in experiment [10] and in [11] was “inactive” in each case. Further, the Potency in experiment [2] is 20.9 µM (active); in experiment [18], 1.32 µM (active); in experiment [15], 18.7 µM (active).

As for `Clc1ccc(C(Cn2ccnc2)OCc2ccc(Sc3ccccc3)cc2)c(Cl)c1` (configuration not stated), the Potency in experiment [1] was 18.7 µM (active); in [2], 26.4 µM (active); in [3] it was 18.7 µM (active); in experiment [20] it was 26.4 µM (active); in experiment [18] it was 23.5 µM (active); in experiment [15], 18.7 µM (active). Further, the Potency in experiment [7] is 26.4 µM (active); in experiment [10], 20.9 µM (active); in experiment [17], 26.4 µM (active); in experiment [19], 26.4 µM (active).

Turning to `O=C(c1ccccc1)c1ccc2n1CCC2C(=O)O` (configuration not stated), the Potency entry in experiment [1], in [2], in experiment [3], in [20], in experiment [14] and in experiment [8] was “inactive” in each case. Moreover, the Potency result in [9], in experiment [10] and in experiment [11] was “inactive” throughout. For the same compound, the Potency is 8.33 µM (active) in [13]; 1.48 µM (active) in experiment [4]; 0.743 µM (active) in experiment [18]; 5.26 µM (active) in experiment [5]; 1.05 µM (active) in [15]; 2.09 µM (active) in experiment [7]. Also, the Potency was 7.43 µM (active) in [17], 0.743 µM (active) in experiment [19] and 20.9 µM (active) in [12]. Also, in [16], the viability was 105%.

For the compound `Nc1ccc(S(N)(=O)=O)cc1`, the Potency result in experiment [1], in experiment [2], in [3], in experiment [20], in experiment [4] and in experiment [14] was “inactive” throughout. In addition, the Potency result in experiment [5], in [15], in experiment [7], in [9], in [17] and in [19] was “inactive” each time. In addition, the Potency result in experiment [12] is “inactive”. For the same compound, the viability in experiment [16] was 120%.

Values taken from PubChem BioAssay (NCATS).
